From PubChem BioAssay
Active and inactive are the calls of the source.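 The calls were made as follows, unless noted: active = inhibition above 20% together with a positive visual image hit; inconclusive = visual image hit but inhibition not above 20%; inactive = no visual image hit.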

Tests used:
[1] = inhibitors of TNFa-induced NFkB p65 translocation, primary screen, imaging, HUVEC, MLSMR starter and 10KST1 sets (AID 438); conditions: HUVEC TNFa-induced p65 nuclear translocation; cell count: measured here: nuclei count (cytotoxicity indicator), at 2.08 µM; inhibition: at 2 µM, stronger effect = higher value, 0% TNFa-plus-vehicle, 100% no-TNFa wells;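 also: compound added about 3h40 before a 20 min TNFalpha stimulation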;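 as to inhibition: signal is the nuclear over cytoplasmic p65 intensity ratio per well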
[2] = reduction of polyQ htt aggregates in cells – imaging, exon1htt(103Q)mCFP cells, high-content imaging, primary screen (AID 483;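 active = visual image review flags a hit and inhibition of aggregation exceeds 20%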;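 also: compound exposure lasted 3 days before fixation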;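 as to nuclei count: percent of the per-plate median nuclei count of sample wells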); conditions: exon1htt(103Q)mCFP cell line, aggregate imaging, at 2 µM; inhibition of aggregation: stronger effect = higher value; nuclei count: measured here: cell count, toxicity
[3] = endothelial E-selectin expression blockers – imaging, HUVEC, immunofluorescence, MLSMR starter and 10KST1 sets, primary screen (AID 487;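 active = visually confirmed hit in the image check and inhibition above 20%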;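 as to inhibition: signal is fraction of cell area covered by stained E-selectin grains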;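 as to nuclei count: 100% = median nuclei count of all wells on the same plate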); conditions: HUVEC TNFalpha-induced E-selectin immunofluorescence imaging, at 2 µM; inhibition: stronger effect = higher value; nuclei count: measured here: cell number, toxicity
[4] = biological target: Voltage-gated potassium channel subunit beta-2 (Rattus norvegicus) (UniProt P62483); assay: inhibitors of rat Kvbeta2 reductase activity – biochemical, NADPH fluorescence, primary screen (AID 622;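 active = fluorescence slope higher than the sample average by over 3 SD, cut at about -0.22 in these data, passing the limit was not always enough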;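 also: slope of raw intensity against log time taken from 70 to 1610 s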); conditions: recombinant KvBeta, 4-cyanobenzaldehyde reduction, at 10 µM, stronger effect = higher value
Sequence of Voltage-gated potassium channel subunit beta-2 (Rattus norvegicus) (P62483 whole entry, looked up): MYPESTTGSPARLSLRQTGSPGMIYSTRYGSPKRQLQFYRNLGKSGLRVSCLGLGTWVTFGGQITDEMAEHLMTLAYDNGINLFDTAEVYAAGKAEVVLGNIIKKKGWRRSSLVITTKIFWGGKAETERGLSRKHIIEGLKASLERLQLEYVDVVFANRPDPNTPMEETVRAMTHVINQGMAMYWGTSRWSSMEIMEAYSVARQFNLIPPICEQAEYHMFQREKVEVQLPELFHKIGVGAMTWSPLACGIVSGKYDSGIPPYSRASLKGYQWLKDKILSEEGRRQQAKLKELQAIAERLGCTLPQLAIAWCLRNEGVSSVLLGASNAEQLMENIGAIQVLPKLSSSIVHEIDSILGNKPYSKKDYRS

[5] = biological target: Voltage-gated potassium channel subunit beta-2 (Rattus norvegicus) (UniProt P62483); assay: enhancers of rat Kvbeta2 NADPH turnover – biochemical, NADPH fluorescence, primary screen (AID 623;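 active = NADPH fluorescence slope more negative than the mean of all samples by about 3 SD, 99.7% confidence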;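 also: fluorescence intensity change per second fitted from 20 to 320 s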); conditions: Recombinant KvBeta, NADPH fluorescence decrease slope, 10 min; at 10 µM; stronger effect = lower value
[6] = biological target: Alpha-2C adrenergic receptor (Homo sapiens) (UniProt P18825); assay: compounds altering alpha2C-coupled GIRK flux – cell-based, HEK293 alpha2C/GIRK1/2, thallium flux, primary screen (AID 624;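 active = fluorescence slope after compound addition differing from the mean of all screened samples at 99.7% confidence, in either direction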;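 also: slope of fluorescence ratio to pre-addition baseline per second over 15 to 24 s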); conditions: thallium flux BTC fluorescence, at 10 µM, actives lie on both sides
Sequence of Alpha-2C adrenergic receptor (Homo sapiens) (P18825 whole entry, looked up): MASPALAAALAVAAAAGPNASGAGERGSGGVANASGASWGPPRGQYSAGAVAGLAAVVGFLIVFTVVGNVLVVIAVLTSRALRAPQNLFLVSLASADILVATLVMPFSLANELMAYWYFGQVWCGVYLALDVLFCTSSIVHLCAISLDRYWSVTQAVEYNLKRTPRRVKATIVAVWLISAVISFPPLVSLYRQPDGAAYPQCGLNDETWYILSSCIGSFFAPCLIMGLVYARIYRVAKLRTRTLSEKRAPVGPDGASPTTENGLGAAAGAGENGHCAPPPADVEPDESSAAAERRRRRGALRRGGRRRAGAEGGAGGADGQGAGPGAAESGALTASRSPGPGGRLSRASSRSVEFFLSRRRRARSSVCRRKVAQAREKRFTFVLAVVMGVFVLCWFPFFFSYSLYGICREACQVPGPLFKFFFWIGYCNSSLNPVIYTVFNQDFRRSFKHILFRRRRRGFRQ

[7] = blockers of RIG-like receptor reporter activation – cell-based, Sendai virus stimulus, luciferase, 10K MLSCN set, TLR/RLR signaling modifier project, primary screen (AID 602276;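 active = inhibition at or above 50% at 10 µM; inactive = inhibition below 50%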;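 also: firefly luciferase from ISG56 promoter only with Renilla not read in this screen; 0% = Sendai virus plus DMSO and 100% = medium plus DMSO without virus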); conditions: HEK293 RL24 IRF3 luciferase reporter, at 10 µM, stronger effect = higher value
[8] = TLR3 IRF3 reporter activation blockers – cell-based, poly I:C stimulus, luciferase, 10K MLSCN set, primary screen (AID 602277;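 active = inhibition of the reporter signal at or above 50%; inactive = inhibition below 50%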); conditions: HEK293-TLR3 RL24 IRF3 luciferase reporter, at 10 µM, stronger effect = higher value

SMILES	cell count [1]	inhibition [1]	inhibition of aggregation [2]	nuclei count [2] [%]	inhibition [3]	nuclei count [3] [%]	fluorescence slope [4]	NADPH fluorescence slope [5]	slope [6]	inhibition [7]	inhibition [8]
CC(C)CC1NC(=O)N(CC(=O)N2CCN(S(=O)(=O)c3ccc(Cl)cc3)CC2)C1=O (configuration not stated)	716	4% (inactive)	11.8% (inactive)	93	-35.6% (inactive)	76.3	-0.416 (inactive)	4.2e-06 (inactive)	0.00417 (inactive)	15.2% (inactive)	-5.28% (inactive)
CCOC(=O)N1CCC2(O)CCCCC2C1c1ccc(F)cc1 (configuration not stated)	450	-1.7% (inactive)	-11.2% (inactive)	108	-73.3% (inactive)	109	-0.439 (inactive)	1.9e-05 (inactive)	0.00629 (inactive)	14.6% (inactive)	22.6% (inactive)
O=C(c1ncn[nH]1)N1CCN(c2nc(-c3ccccc3)cs2)CC1	397	2.5% (inactive)	2.5% (inactive)	68.1	22.4% (inactive)	111	-0.387 (inactive)	-4.6e-06 (inactive)	0.00549 (inactive)	-1.81% (inactive)	-36.8% (inactive)
Cc1ccc(-c2cn3nc(C)c(C)nc3n2)cc1	778	-23.3% (inactive)	-5.7% (inactive)	119	-35.5% (inactive)	121	-0.007 (active)	-3.4e-06 (inactive)	0.00494 (inactive)	20% (inactive)	1.39% (inactive)
COC(=O)c1cn(NC(=O)c2cccnc2)c(=O)c2ccccc12	364	2.5% (inactive)	-32.8% (inactive)	112	29.8% (inactive)	115	-0.538 (inactive)	-6.1e-05 (inactive)	0.00509 (inactive)	10.1% (inactive)	18.9% (inactive)
Cc1nc2c(-c3ccccc3)c(C)nn2c(C)c1CCC(=O)NCc1ccco1	545	-1.1% (inactive)	-8.9% (inactive)	84.3	-61.2% (inactive)	102	-0.584 (inactive)	1.5e-05 (inactive)	0.00663 (inactive)	9.03% (inactive)	31.1% (inactive)
CCOC(=O)c1cc2sc(C)cc2n1C(C)C(=O)OCC (configuration not stated)	291	0.5% (inactive)	-7% (inactive)	106	-48.6% (inactive)	123	-0.607 (inactive)	-3.9e-05 (inactive)	0.00348 (inactive)	18.2% (inactive)	20.3% (inactive)
CC(C)n1nc(C(=O)Nc2nc3ccc(S(C)(=O)=O)cc3s2)c2ccccc2c1=O	452	-6.8% (inactive)	-5.5% (inactive)	35.2	-52.1% (inactive)	117	-0.265 (inactive)	-2.5e-05 (inactive)	0.00538 (inactive)	18.5% (inactive)	29.9% (inactive)
CCCCCSc1nc2c(cnn2-c2ccccc2)c(=O)[nH]1	241	-4.9% (inactive)	-3.4% (inactive)	100	-35.9% (inactive)	125	-0.399 (inactive)	-5.4e-05 (inactive)	0.00382 (inactive)	11.4% (inactive)	27.5% (inactive)
CCOc1ccccc1N(C(=O)Cn1nnnc1-c1ccc(C)o1)C(CC)C(=O)NC(C)(C)C (configuration not stated)	663	1.6% (inactive)	-4.4% (inactive)	111	-61.8% (inactive)	89.5	-0.531 (inactive)	-6.1e-06 (inactive)	0.00561 (inactive)	-5.79% (inactive)	11.2% (inactive)
Cc1cc(=O)n(CCO)c(O)c1C#N	735	0.3% (inactive)	-6.8% (inactive)	94	-22.2% (inactive)	110	-0.351 (inactive)	8.2e-06 (inactive)	0.00309 (inactive)	18.6% (inactive)	15% (inactive)
Cc1nc2ccc(S(=O)(=O)NC(C(=O)N3CCCC3)C(C)C)cc2s1 (configuration not stated)	677	1.8% (inactive)	-21.4% (inactive)	111	-33% (inactive)	110	-0.613 (inactive)	1.2e-05 (inactive)	0.00717 (inactive)	12.9% (inactive)	13.8% (inactive)
